According to PubChem BioAssay:
Unmarked numbers belong to inactive results. Calls of active or inactive are those of the source.

Experiment: ATP-based viability of Huh7 replicon cells – cell-based, CellTiter-Glo luminescence, basal, 48 h, cytotoxicity control for HCV replication inhibitor project, primary screen (AID 1143);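 also: Huh7 hepatoma cells carrying a hepatitis C replication reporter with no stimulus; test concentration not given here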
Details: higher = more signal, called active from +8 up or from −8 down
For COCCOC(=O)N1C(=O)[C@@]2(c3ccccc31)[C@H](c1ccc(OCCO)cc1)N1[C@H](c3ccccc3)[C@H](c3ccccc3)OC(=O)[C@H]1[C@@H]2C(=O)N1CCc2cc(OC)c(OC)cc2C1, the z-score was -2.12.
Work on O=C(CS)NCCCCCNC(=O)[C@H]1C[C@H]2C(=O)NCC(=O)N2[C@H]1c1cccc(OCCO)c1 yielded a z-score of -0.466.
In the case of CCCC[C@@H]1C[C@H]1[C@@H](NC(=O)c1cccnc1)c1ccc(Cl)cc1, the z-score is reported as -1.25.
With CCCCCCCCCCC(O)C1C=CC2C(=O)NC(=O)C2N1Nc1ccc(Cl)cc1Cl (stereo unspecified) the z-score was -1.95.
For O=C1O[C@H](c2ccccc2)[C@H](c2ccccc2)N2[C@H]1[C@@H](C(=O)N1CCN(c3ncccn3)CC1)[C@]1(C(=O)Nc3ccc(C#CC4=CCCCC4)cc31)[C@H]2c1ccccc1OCCO, the z-score was -3.34.
For CCCCC(O)C1C=CC2C(=O)N(C)C(=O)C2N1N1CCCCC1 (stereo unspecified), the z-score was 1.09.
Compound O=C1OCCC=C[C@H]2OC34C=CCN(c5ccc(Cl)cc5)C(=O)[C@H]3N(CCCO)C(=O)[C@@H]4C12 (stereo partly specified) has a z-score of -2.24.
With CO[C@H]1O[C@H](CO)[C@@H](OC(=O)Nc2cccc(F)c2)[C@H](OC(=O)Nc2ccccc2)[C@H]1OC(=O)Nc1ccccc1 the z-score was -4.58.
In the case of C#CCOc1ccc(C[C@@H](C(=O)OC)N(CC#C)[C@@H](/C=C/C2CC2)[C@H](O)Cc2ccccc2)cc1, the z-score is reported as -2.59.
CCCCCCc1nc(-c2ccc(-c3ccc(Cl)c(Cl)c3)o2)c(C)c2c1[Si](C(C)C)(C(C)C)OC2 gave a z-score of -5.66.
Compound COCCOC(=O)N1C(=O)[C@@]2(c3ccccc31)[C@H](C(=O)N1CCCCCCC1)[C@H]1C(=O)O[C@H](c3ccccc3)[C@H](c3ccccc3)N1[C@@H]2c1ccc(OCCO)cc1 has a z-score of -2.7.
In the case of COc1ccc([Si](C)(C)[C@H]2[C@H](CCO)O[C@@]3(C(=O)N(Cc4ccccc4)c4ccc(N5CCCCC5=O)cc43)[C@@H]2C)cc1, the z-score is reported as -7.68.
In the case of COCCCNC(=O)[C@@]1(Sc2ccc(C)cc2)CC(=O)N(Cc2ccccc2Cl)[C@@H]1c1ccc(CO)cc1, the z-score is reported as -4.58.
Compound CO[C@H]1O[C@H](CO)[C@@H](OC(=O)Nc2ccccc2)[C@@H]2OC(=O)[C@@H](Cc3ccc4ccccc4c3)C/C=C/C[C@H](Cc3ccc4ccccc4c3)C(=O)O[C@@H]12 has a z-score of -3.61.
With [N-]=[N+]=Nc1ccccc1C[C@]1(C(=O)N2CCCCC2)COC(c2ccc(OCCCO)cc2)=N1 the z-score was -4.35.
With C=C(C(=O)CC[C@H](OC(C)=O)c1ccccc1OCCO)C(C)C the z-score was -8.56 (active).
COCCOC(=O)N1C(=O)[C@@]2(c3cc(C#CCCO)ccc31)[C@H](c1ccc(OCCO)cc1)N1[C@H](c3ccccc3)[C@H](c3ccccc3)OC(=O)[C@H]1[C@@H]2C(N)=O gave a z-score of -1.47.
In the case of C=CCC(OC(C)=O)[C@@H]1[C@@H](N(Cc2ccc(-c3ccccc3)cc2)C(=O)Cc2ccc(F)cc2)c2cc(OCCCO)ccc2N1C(=O)c1ccc2ccccc2c1 (stereo partly specified), the z-score is reported as 0.0038.
COC(=O)[C@@]1(Cc2ccccc2)[C@H]2c3cc(C(=O)N4CCCC4)n(Cc4ccc(O)c(OC)c4)c3C[C@H]2CN1C(=O)c1ccccc1 showed a z-score of -2.34.
CCOC(=O)C1=CC[C@@H](c2ccc(C(F)(F)F)cc2)N(S(=O)(=O)c2ccc(C)cc2)[C@H]1c1ccccc1 showed a z-score of -4.89.
For O=C(CS)NCCCCCNC(=O)[C@@H]1C[C@@H]2C(=O)NCC(=O)N2[C@@H]1c1cccc(OCCO)c1, the z-score was -0.556.
For C=CCC(OC(C)=O)[C@@H]1[C@@H](N(Cc2ccc(-c3cccc(C(F)(F)F)c3)o2)C(=O)Cc2ccc(OC)cc2)c2cc(OCCCO)ccc2N1C(=O)c1ccc2ccccc2c1 (stereo partly specified), the z-score was -1.54.
Compound CC=CC(O)C1C=CC2C(=O)N(C)C(=O)C2N1N(c1ccccc1)c1ccccc1 (stereo unspecified) has a z-score of 0.695.
Compound O=C1O[C@@H](c2ccccc2)[C@@H](c2ccccc2)N2[C@@H](c3ccc(OCCO)cc3)[C@]3(C(=O)Nc4ccc(C#CCCO)cc43)[C@@H](C(=O)NC[C@H](O)c3ccccc3)[C@H]12 has a z-score of -0.673.
CC[C@@H]1C=C(C(=O)O)[C@H](c2cccc3ccccc23)N1S(=O)(=O)c1ccc(C)cc1 gave a z-score of -0.0086.
C[N+](C)(C)CCCCCCNC(=O)[C@H]1C[C@H]2C(=O)N[C@@H](Cc3ccccc3)C(=O)N2[C@H]1c1cccc(OCCO)c1 showed a z-score of -0.236.
Work on CCOC(=O)C[C@H]1[C@H](OC(=O)c2ccc(C(=O)c3ccccc3)cc2)[C@@H](NC(=O)Cc2ccc(OC)cc2)c2cc(OCCCO)ccc2N1C(=O)c1ccc2ccccc2n1 yielded a z-score of 0.0378.
Work on CC(C)(C)OC(=O)CC[C@]1(C(=O)NCCN2CCOCC2)COC(c2ccc(OCCCO)cc2)=N1 yielded a z-score of -0.102.
Work on COc1ccc(C(=O)Nc2cccc(CN3C(=O)[C@]4(O[C@H](CCn5cc(CCO)nn5)[C@@H]([Si](C)(C)c5ccc(OC)cc5)[C@@H]4C)c4ccccc43)c2)cc1 yielded a z-score of -7.97.
Compound COc1ccc(CCNC(=O)[C@@]2(c3ccc([N+](=O)[O-])cc3)CC(=O)N(CC34CC5CC(CC(C5)C3)C4)[C@@H]2c2ccc(CO)cc2I)cc1 has a z-score of -5.87.
In the case of COc1ccc([C@H]2OC[C@@H]3CCC(=O)N32)cc1, the z-score is reported as 0.638.
Work on O=C1O[C@@H](c2ccccc2)[C@@H](c2ccccc2)N2[C@@H](c3ccccc3OCCO)[C@]3(C(=O)Nc4ccccc43)[C@@H](C(=O)O)[C@H]12 yielded a z-score of -0.99.
Work on CCOc1cc(C(O)C2C=CC3C(=O)N(c4ccccc4)C(=O)C3N2Nc2ccc(C(C)C)cc2)ccc1O (stereo unspecified) yielded a z-score of -1.15.
With O=C1OCC=C[C@H]2OC34C=CCN(Cn5nnc6ccccc65)C(=O)[C@H]3N(CCCCCO)C(=O)[C@@H]4[C@@H]12 (stereo partly specified) the z-score was -0.17.
For COC(=O)C(CC#Cc1ccc2c(c1)[C@]1(C(=O)N2)[C@H](c2ccc(O)cc2)N2[C@H](c3ccccc3)[C@H](c3ccccc3)OC(=O)[C@H]2[C@@H]1C(=O)N1CCN(c2ncccn2)CC1)C(=O)OC, the z-score was -2.25.
CC[C@@H]1C=C(C(=O)O)[C@H](c2ccc(C)cc2)N1S(=O)(=O)c1ccc(C)cc1 showed a z-score of -0.52.
